Several values for one entry are separate records, joined by “and”; a condition that tells them apart may be missing. Identical values can stand only once. Inconclusive results are not listed. Activity calls are given as the source filed them. Calls follow the shape of the dose curve; as a rule, active = well fitted curve in the direction sought with a large enough effect; inconclusive = small, poorly fitted or top-dose-only effect, or another doubt; inactive = no such curve, though single readings can be large; an effect the other way counts as inactive or inconclusive.
Also: nearly all actives have a fitted effect of over 70% in size.
Potency is read from the fitted curve at half-maximal effect.

A short description of one assay: Primary qHTS for inhibitors of nuclear receptor binding SET domain protein 2 (NSD2) in an isogenic RCH-ACV NSD2 p.E1099K mutant (9B) (AID 1645876). To be noted: RCH-ACV NSD2 E1099K (9B) viability, CellTiter-Glo, 72 h; series mostly up to 44.9 µM. (In general: Quantitative high-throughput screening tests each substance at several concentrations.)
On to `COc1ccc(Nc2cc(-c3cnc(N)nc3)nc(N3CCOCC3)n2)cn1`, for which the Potency is 0.525 µM (active).
Take `c1cncc(CN2CCC(n3ncc4c(N5CCOCC5)nc(-c5ccc6[nH]ccc6c5)nc43)CC2)c1`: the Potency is 916 nM (active) and 833 nM (active).
On the same count and under the same terms, as for `COc1ccc(C=Cc2cc(OC)c(OC)c(OC)c2)cc1NC(=O)[C@H](N)CO`, the figure is 0.118 µM (active); as for `CC(O)(C#Cc1ccc2c(c1)N(c1nc(N)ncc1Cl)CC2)c1nccs1` (configuration not stated), 13.2 µM (active); as for `CCc1c(O)cc(O)c(C(=O)c2ccc(OCCN3CCOCC3)c(OC)c2)c1CC(=O)N(CCOC)CCOC`, 0.372 µM (active).
The same measure, in the same setting: as for `CN1C(C(=O)Nc2ccccn2)=C(O)c2sc(Cl)cc2S1(=O)=O`, the entry is “inactive”; as for `Oc1ccc([C@@H]2Oc3ccc(O)cc3[C@@H]3CCC[C@@H]32)cc1`, 8.33 µM (active).
On the same count and under the same terms, the value for `FC(F)c1nc2ccccc2n1-c1nc(N2CCOCC2)nc(N2CCOCC2)n1` was 57.8 nM (active) and 41.7 nM (active); that for `C#Cc1cccc(Nc2ncnc3cc(OCCOC)c(OCCO)cc23)c1` was 14.8 µM (active); that for `CN(C)CC(=O)N1CCC(c2ccc(NC(=O)c3ncc(C#N)[nH]3)c(C3=CCCCC3)c2)CC1` was 5.8 µM (active) and 11.8 µM (active).
`Cc1noc(-c2ccc(CSCCC(=O)O)cc2)c1NC(=O)OC(C)c1ccccc1Cl` (configuration not stated): the Potency entry was “inactive”.
Still for that read-out and setting: the value for `CS(=O)(=O)N1CCc2c(-c3cnc(N)nc3)nc(N3CCOCC3)nc21` was 920 nM (active) and 468 nM (active); that for `CN1CCc2c(c3ccccc3n2Cc2ccc(C(=O)NO)cc2)C1` was 16.3 µM (active) and 18.6 µM (active); that for `NC(=O)N1CCC(CC(=O)N2CCC([C@H]3c4ncc(Br)cc4CCc4cc(Cl)cc(Br)c43)CC2)CC1` was 14.8 µM (active).
In the case of `O=C(Nc1cc2cc[nH]c2cn1)c1ccccc1`, the Potency was 12.9 µM (active).
As to `CC(C)(N)c1ccc(-c2nc3ccccc3nc2-c2ccccc2)cc1`, the Potency is 16.3 µM (active).
The same measure, in the same setting: the value for `CC(C)n1cnc2c(NCCc3ccc(O)cc3)nc(-c3csc4ccccc34)nc21` was 20.5 µM (active).

The next assay can be described thus: Primary qHTS for inhibitors of nuclear receptor binding SET domain protein 2 (NSD2) in an RCH-ACV wild type WT cells (2C) (AID 1645877). As to conditions: RCH-ACV (leukaemia line) NSD2 WT (2C) viability, CellTiter-Glo, 72 h; series mostly up to 44.9 µM.
Regarding `COc1ccc(Nc2cc(-c3cnc(N)nc3)nc(N3CCOCC3)n2)cn1`, the Potency was 0.59 µM (active).
Consider `c1cncc(CN2CCC(n3ncc4c(N5CCOCC5)nc(-c5ccc6[nH]ccc6c5)nc43)CC2)c1`, for which the Potency was 1.15 µM (active) and 1.05 µM (active).
Still for that read-out and setting: as for `COc1ccc(C=Cc2cc(OC)c(OC)c(OC)c2)cc1NC(=O)[C@H](N)CO`, the figure is 0.118 µM (active); as for `CC(O)(C#Cc1ccc2c(c1)N(c1nc(N)ncc1Cl)CC2)c1nccs1` (configuration not stated), 13.2 µM (active); as for `CCc1c(O)cc(O)c(C(=O)c2ccc(OCCN3CCOCC3)c(OC)c2)c1CC(=O)N(CCOC)CCOC`, 0.148 µM (active).
On the same count and under the same terms, the value for `CN1C(C(=O)Nc2ccccn2)=C(O)c2sc(Cl)cc2S1(=O)=O` was “inactive”; that for `Oc1ccc([C@@H]2Oc3ccc(O)cc3[C@@H]3CCC[C@@H]32)cc1` was 5.9 µM (active).
Still for that read-out and setting: the value for `FC(F)c1nc2ccccc2n1-c1nc(N2CCOCC2)nc(N2CCOCC2)n1` was 72.8 nM (active) and 105 nM (active); that for `C#Cc1cccc(Nc2ncnc3cc(OCCOC)c(OCCO)cc23)c1` was 13.2 µM (active).
In the case of `CN(C)CC(=O)N1CCC(c2ccc(NC(=O)c3ncc(C#N)[nH]3)c(C3=CCCCC3)c2)CC1`, the Potency was 10.3 µM (active) and 9.34 µM (active).
Still for that read-out and setting: as for `CS(=O)(=O)N1CCc2c(-c3cnc(N)nc3)nc(N3CCOCC3)nc21`, the figure is 459 nM (active) and 468 nM (active); as for `CN1CCc2c(c3ccccc3n2Cc2ccc(C(=O)NO)cc2)C1`, 11.5 µM (active) and 16.6 µM (active).
Turning to `O=C(Nc1cc2cc[nH]c2cn1)c1ccccc1`, the Potency is 9.16 µM (active).
The same measure, in the same setting: the value for `CC(C)(N)c1ccc(-c2nc3ccccc3nc2-c2ccccc2)cc1` was 20.5 µM (active); that for `CC(C)n1cnc2c(NCCc3ccc(O)cc3)nc(-c3csc4ccccc34)nc21` was 26.3 µM (active).

For the origin of these results see PubChem BioAssay (NCATS).
